Screens as filed in PubChem BioAssay.
In the library only some 3.4% were active in any assay of this set; here they are far more common.
HSP90 refold inh = blocks HSP90-mediated luciferase refolding in reticulocyte lysate | 0.91% of 290,000 active | Rabbit reticulocyte lysate, luciferase refolding luminescence, 3 h | inhibition, % at 5.6 µM;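 active = inhibition above the screen-wide mean plus 3 SD, computed separately per campaign, cut at about 16% in these data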;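 also: inhibitors lower the luminescence because luciferase stays unfolded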
SMARCA2 activ = increases SMARCA2 function in MMTV reporter cells. activation, % at 9.1 µM. MG213 cells, MMTV-luciferase reporter, dexamethasone, overnight. AID 652017. 1% of 370,000 active; in the data active = activation above about 7.8%
AI-2 QS mod = modulates the Vibrio harveyi AI-2 quorum sensing system; Vibrio harveyi JMH597 AI-2 luminescence/OD600 ratio, 9 h; hits give low values; strain lacks LuxN and CqsS sensors; 0 = neutral-control median; activity change, % at 7.5 µM; 0.4% of 300,000 active; in the data active = activity change below about -75%, passing the limit was not always enough;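 also: luminescence divided by OD600 gain over 9 h not by final OD600 alone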
HSF1 inh = HSF1 inhibition; activity change, negative = inhibition, % at 7.5 µM (by protocol); AID 2098; NIH3T3-HGL HSE-luciferase, MG132-induced, luminescence 8 h; hits give low values; 0.77% of 300,000 active;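 active = more than half of replicate wells show activity change below -50%, luminescence cut by over half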;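 also: luciferase reports HSF-1 transcriptional activity via heat shock element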
PG9 Ab binder = small molecules binding HIV-1 gp120 antibody PG9. TR-FRET gp120-PG9 antibody binding. inhibition, % at 6.7 µM. 0.43% of 360,000 active. AID 624416; in the data active = inhibition above about 8.5%
GAA850 FXN act = activators of GAA850 frataxin (FXN) promoter. HEK293 lucGAA850 FXN promoter luciferase reporter, 24 h; percent of 10 µM SAHA response. activation, % at 6 µM. 0.56% of 360,000 active. AID 540364;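 active = activation above the average of all compounds screened plus 3 SD, cutoff fixed separately per campaign, cut at about 7.5% in these data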
PG9 bind confirm = PG9 antibody binding, confirmed | shares compounds with PG9 Ab binder | TR-FRET PG9 antibody binding, biochemical | inhibition, % at 6.7 µM | 90% of 1,500 active; in the data active = inhibition above about 9%
PGV04 counter = PGV04 control antibody binding, counter-screen. AID 651604. 95% of 1,500 active. inhibition, % at 6.7 µM. shares compounds with PG9 Ab binder. TR-FRET PGV04 antibody-gp120 binding, biochemical; in the data active = inhibition above about 9.5%
Large screens that a line does not name were inactive (follow-up assays come after a bar, where shown).

OCC1OC(n2ccc3c(NO)ncnc32)C(O)C1O (configuration not stated)	none (no result: HSP90 refold inh, AI-2 QS mod, HSF1 inh)
CCOc1ccccc1NS(=O)(=O)c1cccs1	none
COc1ccc2c(C)cc(SCC(=O)NC3CCCC3)nc2c1	PG9 Ab binder 11 (no result: HSP90 refold inh, AI-2 QS mod, HSF1 inh) | PG9 bind confirm 15 | PGV04 counter 29
Cc1c(-c2ccccc2)nnn1-c1ccc(F)c(Cl)c1	none (no result: HSP90 refold inh, AI-2 QS mod, HSF1 inh, GAA850 FXN act)
O=C(CCCn1c(SCc2cccc(F)c2)nc2ccccc2c1=O)NCC1CCCO1 (configuration not stated)	PG9 Ab binder 13 | PG9 bind confirm 9.5 | PGV04 counter 13
N/C(=N\OC(=O)c1ccc(F)cc1)c1ccccc1	none
CCCCOc1cccc(C2/C(=C(\O)c3ccc4c(c3)OCCO4)C(=O)C(=O)N2CCN2CCOCC2)c1 (configuration not stated)	PG9 Ab binder 10.2 | PG9 bind confirm 18.4 | PGV04 counter 30.5
CCCCNc1nc2c(S(=O)(=O)c3ccccc3)nnn2c2ccccc12	PG9 Ab binder 29 | PG9 bind confirm 58 | PGV04 counter 75
O=C(Nc1cccc2ccccc12)c1ccc([N+](=O)[O-])s1	none
Cc1ccc(CN2CC(N3CCC[C@@H]3C)CS2(=O)=O)cc1 (some centres not stated)	none (no result: HSP90 refold inh, AI-2 QS mod, HSF1 inh, GAA850 FXN act)
CCCCC1=CC2=C(c3ccco3)C(=O)C(C)(OC(=O)c3ccc(OC)cc3)C(=O)C2=CN1CCCCO (configuration not stated)	PG9 Ab binder 13 (no result: HSP90 refold inh) | PG9 bind confirm 19 | PGV04 counter 24
O=C(NC12CC3CC(CC(C3)C1)C2)c1ccccc1	none
CCCCOc1ccc(C(=O)Nc2ccc3c(c2)C(=O)NC3=O)cc1	PG9 Ab binder 21 | PG9 bind confirm inactive | PGV04 counter 11
COc1ccc(C(=O)NC(=S)Nc2ccc(S(=O)(=O)Nc3cc(OC)ncn3)cc2)cc1	none
O=c1c2ccccc2[nH]c(=S)n1Cc1ccc2c(c1)OCO2	PG9 Ab binder 8.6 | PG9 bind confirm 12 | PGV04 counter 22
CCC(C)NC(=O)c1ccc2nc(-c3ccc(OC)c(OC)c3)c(-c3ccc(OC)c(OC)c3)nc2c1 (configuration not stated)	none
COc1ccc2cc(C#N)c(SCC(=O)Nc3nonc3C)nc2c1	PG9 Ab binder 25 | PG9 bind confirm 33 | PGV04 counter 62
COc1cccc(C(=O)NCC(=O)N/N=C/c2cccnc2)c1	none
COC(=O)c1cc(-c2ccc(Br)cc2)on1	none
c1ccc(Cc2nnc(Sc3ccccc3)c3ccccc23)cc1	PG9 Ab binder 29 | PG9 bind confirm 29 | PGV04 counter 36
Fc1cccc(Cc2c(-c3ccco3)nc3c4ccccc4ccn23)c1	none (no result: HSP90 refold inh, AI-2 QS mod, HSF1 inh, GAA850 FXN act)
NC(=S)N/N=C/c1ccccc1[N+](=O)[O-]	none
CC1=NOC(=O)/C1=C\c1ccc(-c2cccc(Cl)c2)o1	none (no result: SMARCA2 activ, PG9 Ab binder)
O=C(CCSc1nnc2ccccn12)Nc1ccc(F)cc1	none
CC(C)(C)Cc1nnc(NS(=O)(=O)c2ccccc2)s1	PG9 Ab binder 9.0 | PG9 bind confirm 11 | PGV04 counter 17
COc1ccc(OC)c2c1sc(=NC(=O)c1cccc(N3C(=O)CCC3=O)c1)n2C	PG9 Ab binder 52 | PG9 bind confirm 65 | PGV04 counter 82
O=C(CCc1nc2sc3c(c2c(=O)[nH]1)CCCC3)Nc1cccc(Cl)c1	PG9 Ab binder 36 (no result: HSP90 refold inh) | PG9 bind confirm 28 | PGV04 counter 38
Cc1cc(N2CCNC[C@@H]2C)ccc1N1CCS(=O)(=O)CC1	none (no result: HSP90 refold inh, AI-2 QS mod, HSF1 inh, GAA850 FXN act)
CCC(=O)c1cn(CC(=O)Nc2ccccc2Cl)c2ccccc12	PG9 Ab binder 11.3 | PG9 bind confirm 13.7 | PGV04 counter 14.7
COC(=O)[C@]12C[C@H](CC(=O)NCc3ccccc3)C(=O)N(Cc3ccccc3)C1=C[C@H](C(C)(C)C)O[C@@H]2C	none (no result: HSP90 refold inh, AI-2 QS mod, HSF1 inh, GAA850 FXN act)
COC(=O)[C@]12C[C@H](CC(=O)NCC34CC5CC(CC(C5)C3)C4)C(=O)N(Cc3cccc4ccccc34)C1=C[C@H](C(C)C)O[C@@H]2C1CC1	none (no result: HSP90 refold inh, AI-2 QS mod, HSF1 inh, PG9 Ab binder, GAA850 FXN act)
COCCCN1C(=O)[C@H](CC(=O)NCCc2ccccc2OC)[C@]2(C(=O)OC)CCCCC=C12	none (no result: HSP90 refold inh, AI-2 QS mod, HSF1 inh, PG9 Ab binder, GAA850 FXN act)
Cc1cc(SCC(=O)NC2CC2)nc2ccccc12	PG9 Ab binder 11 (no result: HSP90 refold inh, AI-2 QS mod, HSF1 inh) | PG9 bind confirm 12 | PGV04 counter 16
C[C@@H]1[C@@H](O)C[C@]2(C[C@@H](O)c3ccccc3O2)O[C@H]1c1ccccc1	none (no result: HSP90 refold inh, AI-2 QS mod, HSF1 inh, PG9 Ab binder, GAA850 FXN act)
CC1(Oc2ccc(-n3ccnc3)cc2)CCN(Cc2cccn2-c2nccs2)C1 (configuration not stated)	none (no result: HSP90 refold inh, AI-2 QS mod, HSF1 inh)
COc1ccc(S(=O)(=O)NNC(=O)c2cc3c4ccccc4n(C)c3s2)cc1	PG9 Ab binder 18 | PG9 bind confirm 19 | PGV04 counter 31
COC(=O)c1cc(Cl)c(NC(=O)c2cc3ccccc3o2)cc1OC	PG9 Ab binder 8.7 | PG9 bind confirm inactive | PGV04 counter 38
Cc1ccc(S(=O)(=O)NCC2CCC(C(=O)NCCCOC(C)C)CC2)cc1 (configuration not stated)	none (no result: SMARCA2 activ, PG9 Ab binder, GAA850 FXN act)
O=C(O)c1ccccc1CSc1nnc2c(n1)[nH]c1ccccc12	PG9 Ab binder 11 | PG9 bind confirm 21 | PGV04 counter 24
CCC(=O)c1cn(CC(=O)Nc2cccc(C)c2C)c2ccccc12	PG9 Ab binder 9.9 | PG9 bind confirm 18.9 | PGV04 counter 23.1
COc1ccc(NC(=O)C2CCCN(S(=O)(=O)c3ccc4[nH]c(=O)ccc4c3)C2)cc1 (configuration not stated)	PG9 Ab binder 9.6 | PG9 bind confirm 18 | PGV04 counter 26
Cc1cc(SCC(=O)NCC2CCCO2)nc2ccccc12 (configuration not stated)	PG9 Ab binder 12 | PG9 bind confirm 17 | PGV04 counter 20
O=C(Oc1c(Br)cc(Br)c2cccnc12)N1CCCCC1	PG9 Ab binder 9.1 | PG9 bind confirm 14 | PGV04 counter 18
CCc1cc2cc(C(=O)Nc3ccc(C)cc3)sc2s1	PG9 Ab binder 31 | PG9 bind confirm 29 | PGV04 counter 36
COc1cc2sc3cc(NCc4ccc5c(c4)OCO5)ccc3c(=O)c2cc1OC	none (no result: HSP90 refold inh, AI-2 QS mod, HSF1 inh)
Cc1ccc(C)c2nc(SCC(=O)Nc3ccc4c(c3)OCO4)c(C#N)cc12	none
N/C(=N\OC(=O)COc1ccc2ccccc2c1Br)c1cccnc1	PG9 Ab binder 10 (no result: GAA850 FXN act) | PG9 bind confirm 14 | PGV04 counter 19
